Data as given in PubChem BioAssay (NCI).
The panel holds about 83,000 compounds, 20% with a hit somewhere; the sample as a whole holds those more often.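 Treatment: one concentration, 48 hours, 96-well format. Scoring: percent growth, with anything below 10 considered active.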 Values without a mark were called inactive. The source made the active and inactive calls.

Test system: UO-31 renal
Assay: NCI-60 one-dose screen, 48 h (100 = growth as untreated, 0 = no growth, -100 = all killed)
Conditions: 10 µM unless noted

Row | Structure (SMILES) | growth
1 | O=C(Oc1ccccc1)c1ccccc1Cl | 96.7%
2 | COc1ccc(-c2nc(SCC(C)C)nc(Nc3ccc(C(=O)O)cc3)c2C#N)cc1 | 92.9%
3 | C[C@@H](c1ccc2c(c1)[nH]c1ccc(Cl)cc12)c1nc2ccccc2[nH]1 | 56.6%
4 | Cc1nnc(/N=C2\NC(=O)/C(=C/C=C/c3ccccc3)S2)s1 | 55.2%
5 | CCOc1ccccc1/C=N\N=C(N/N=C/c1ccccc1OCC)N/N=C/c1ccccc1OCC | -8.3% (active)
6 | CCOC(=O)CSSCC(=O)OCC | 100%
7 | O=C(O)c1ccc(Br)nc1 | 86.3%
8 | O=C(O)c1ccc(-c2nn(-c3ccc(C(=O)O)cc3)cc2CNc2ccc(Br)cc2)cc1 | 87.7%
9 | NC(N)=N/N=C/c1cccc(Br)c1 | 79.5%
10 | C=CCNC(=S)NNc1ccc([N+](=O)[O-])cn1 | 83.7%
11 | CCCC(=O)Nc1ccccc1C(=O)O | 91.3%
12 | O=C(/C=C1\C(=O)N(Cc2ccc([N+](=O)[O-])cc2)c2ccccc21)c1ccc(OCCN2CCCCC2)cc1 | -97.1% (active)
13 | COc1cc2cc3cc4cc(OC)c(OC)cc4c(C)[n+]3cc2cc1OC (tested in a mixture with another compound) | 59.6%
14 | COc1ccc(-c2nc(N)n(C(=S)Nc3ccccc3)n2)cc1 | 74.2%
15 | Nc1ccc(N=Nc2ccccc2)c2cc(S(=O)(=O)O)ccc12 | 86.7%
16 | O=C(C(=O)N1CCOCC1)c1ccc(O[C@H]2O[C@H](CO)[C@@H](O)[C@H](O)[C@@H]2O)cc1 | 91.5%
17 | O=C(/C=C1\C(=O)N(Cc2ccccc2)c2ccccc21)c1ccc(OCCN2CCCCC2)cc1 | -25.9% (active)
18 | CCCCCCNC(=O)Oc1ccc(/C(=C(/C)Cc2ccc(OC)cc2)c2ccc(OCCN(C)C)cc2)cc1 | 38.9%
19 | COc1ccc(-c2nc(SCC(C)C)nc(Nc3ccc(C)cc3)c2C#N)cc1 | 59.7%
20 | CCOC(=O)C1CCCN1C(=O)C1(NC(C)=O)CCCC1 (stereo not given) | 88.5%

Row | Structure (SMILES) | growth
21 | CCOC(=O)C1=NN(c2ccccc2)C2=NC(=O)/C(=C\c3cn(-c4ccccc4)nc3-c3cc4ccccc4o3)C(=O)N12 | 68.5%
22 | CC1=C(C)C[C@]2(C(=O)O[C@H]3CCCC[C@@H]32)[S@](=O)C1 | 91.2%
23 | CC(=N\N=C(N)N)/C(=N/N=C(N)N)c1ccccc1 | 82.9%
24 | O=C1/C(=C\c2cn(-c3nc(N4CCOCC4)nc(N4CCOCC4)n3)c3ccccc23)c2ccccc2N1c1c(Cl)cccc1Cl | 24.6%
25 | Cc1ccc(CC(=O)O)c(C)c1 | 91.4%
26 | N=C(N)N=Nc1ccc(NN=C(N)N)cc1 | 53.6%
27 | CCCNC(=O)Oc1ccc(/C(=C(/C)Cc2ccc(OC)cc2)c2ccc(OCCN3CCCCC3)cc2)cc1 | 60.8%
28 | CCCCN(CCCC)CCCNc1c2c(nc3ccc(Cl)cc13)CCCC2 | 72.7%
29 | CCCCCCCCCCN1CC2CCCCC2C1 (stereo not given) | 65.5%
30 | N=C(N)N=Nc1ccc(NN=C(N)N)c2ccccc12 | 69.6%
31 | Cc1c(Cc2ccccc2)c(=O)oc2c(C)c(OCC(=O)n3nc(C#N)cc3N)ccc12 | 75.6%
32 | CC(=O)OCC1O[C@@H](OC(C)=O)[C@@H](NC(=O)NS(=O)(=O)c2ccccc2)C(OC(C)=O)[C@@H]1OC(C)=O (stereo not given in full) | 90.9%
33 | CC(=O)Nc1nc(C)c(C(=O)N/N=C/N2CCCCC2)s1 | 98.7%
34 | Cc1ccc(NCc2cn(-c3ccc(C(=O)O)cc3)nc2-c2ccc(C(=O)O)cc2)cc1 | 90.6%
35 | CC(C)CSc1nc(-c2ccc(F)cc2)c(C#N)c(N2CCCCC2)n1 | 95.3%
36 | COc1ccc(/C=N/c2cc(C(C)(C)C)nn2-c2ccccc2)cc1 | 94.5%
37 | CC[C@H](Nc1ncnc2nc[nH]c12)c1nc2cccc(NCc3ccc(C(=O)NO)nc3)c2c(=O)n1-c1ccccc1 | 87.1%
38 | COc1ccc(CN2C(=O)/C(=C\C(=O)c3ccc(OCCN4CCCC4)cc3)c3ccccc32)cc1 | 56.5%
39 | COC1=C(OC)C(=O)c2ccccc2C1=O | 78.6%
40 | CCC(C)C1NC(=O)C(CC(C)C)NC(=O)C(C)NC(=O)C(C(C)C)NC(=O)C(CCCCN)NC(=O)C(CC(C)C)NC(=O)C(C(C)C)NC(=O)[C@H](C)NC(=O)C(C(C)CC)NC(=O)C(CCCN=C(N)N)NC(=O)C(CCCCN)NC(=O)C(CCCN=C(N)N)NC(=O)C(CCCCN)NC(=O)C([C@H](C)CC)NC(=O)C(CCCCN)NC1=O (stereo not given in full) | 21.8%

Test system: TK-10 renal
Assay: as above
Conditions: 10 µM unless noted

Row | Structure (SMILES) | growth
41 | O=C(Oc1ccccc1)c1ccccc1Cl | 111%
42 | COc1ccc(-c2nc(SCC(C)C)nc(Nc3ccc(C(=O)O)cc3)c2C#N)cc1 | 88.5%
43 | C[C@@H](c1ccc2c(c1)[nH]c1ccc(Cl)cc12)c1nc2ccccc2[nH]1 | 136%
44 | Cc1nnc(/N=C2\NC(=O)/C(=C/C=C/c3ccccc3)S2)s1 | 70.3%
45 | CCOc1ccccc1/C=N\N=C(N/N=C/c1ccccc1OCC)N/N=C/c1ccccc1OCC | 27.8%
46 | CCOC(=O)CSSCC(=O)OCC | 103%
47 | O=C(O)c1ccc(Br)nc1 | 86.8%
48 | O=C(O)c1ccc(-c2nn(-c3ccc(C(=O)O)cc3)cc2CNc2ccc(Br)cc2)cc1 | 98.4%
49 | NC(N)=N/N=C/c1cccc(Br)c1 | 100%
50 | C=CCNC(=S)NNc1ccc([N+](=O)[O-])cn1 | 104%
51 | CCCC(=O)Nc1ccccc1C(=O)O | 92.3%
52 | O=C(/C=C1\C(=O)N(Cc2ccc([N+](=O)[O-])cc2)c2ccccc21)c1ccc(OCCN2CCCCC2)cc1 | -81.4% (active)
53 | COc1cc2cc3cc4cc(OC)c(OC)cc4c(C)[n+]3cc2cc1OC (tested in a mixture with another compound) | 117%
54 | COc1ccc(-c2nc(N)n(C(=S)Nc3ccccc3)n2)cc1 | 113%
55 | Nc1ccc(N=Nc2ccccc2)c2cc(S(=O)(=O)O)ccc12 | 92.9%
56 | O=C(C(=O)N1CCOCC1)c1ccc(O[C@H]2O[C@H](CO)[C@@H](O)[C@H](O)[C@@H]2O)cc1 | 103%
57 | O=C(/C=C1\C(=O)N(Cc2ccccc2)c2ccccc21)c1ccc(OCCN2CCCCC2)cc1 | 40.3%
58 | CCCCCCNC(=O)Oc1ccc(/C(=C(/C)Cc2ccc(OC)cc2)c2ccc(OCCN(C)C)cc2)cc1 | 71.5%
59 | COc1ccc(-c2nc(SCC(C)C)nc(Nc3ccc(C)cc3)c2C#N)cc1 | 43.3%
60 | CCOC(=O)C1CCCN1C(=O)C1(NC(C)=O)CCCC1 (stereo not given) | 107%

Row | Structure (SMILES) | growth
61 | CCOC(=O)C1=NN(c2ccccc2)C2=NC(=O)/C(=C\c3cn(-c4ccccc4)nc3-c3cc4ccccc4o3)C(=O)N12 | 161%
62 | CC1=C(C)C[C@]2(C(=O)O[C@H]3CCCC[C@@H]32)[S@](=O)C1 | 89.7%
63 | CC(=N\N=C(N)N)/C(=N/N=C(N)N)c1ccccc1 | 91.1%
64 | O=C1/C(=C\c2cn(-c3nc(N4CCOCC4)nc(N4CCOCC4)n3)c3ccccc23)c2ccccc2N1c1c(Cl)cccc1Cl | 60%
65 | Cc1ccc(CC(=O)O)c(C)c1 | 88.3%
66 | N=C(N)N=Nc1ccc(NN=C(N)N)cc1 | 103%
67 | CCCNC(=O)Oc1ccc(/C(=C(/C)Cc2ccc(OC)cc2)c2ccc(OCCN3CCCCC3)cc2)cc1 | 81.1%
68 | CCCCN(CCCC)CCCNc1c2c(nc3ccc(Cl)cc13)CCCC2 | 86.3%
69 | CCCCCCCCCCN1CC2CCCCC2C1 (stereo not given) | 81.4%
70 | N=C(N)N=Nc1ccc(NN=C(N)N)c2ccccc12 | 108%
71 | Cc1c(Cc2ccccc2)c(=O)oc2c(C)c(OCC(=O)n3nc(C#N)cc3N)ccc12 | 123%
72 | CC(=O)OCC1O[C@@H](OC(C)=O)[C@@H](NC(=O)NS(=O)(=O)c2ccccc2)C(OC(C)=O)[C@@H]1OC(C)=O (stereo not given in full) | 98.6%
73 | CC(=O)Nc1nc(C)c(C(=O)N/N=C/N2CCCCC2)s1 | 144%
74 | Cc1ccc(NCc2cn(-c3ccc(C(=O)O)cc3)nc2-c2ccc(C(=O)O)cc2)cc1 | 99%
75 | CC(C)CSc1nc(-c2ccc(F)cc2)c(C#N)c(N2CCCCC2)n1 | 91.4%
76 | COc1ccc(/C=N/c2cc(C(C)(C)C)nn2-c2ccccc2)cc1 | 117%
77 | CC[C@H](Nc1ncnc2nc[nH]c12)c1nc2cccc(NCc3ccc(C(=O)NO)nc3)c2c(=O)n1-c1ccccc1 | 58.9%
78 | COc1ccc(CN2C(=O)/C(=C\C(=O)c3ccc(OCCN4CCCC4)cc3)c3ccccc32)cc1 | 109%
79 | COC1=C(OC)C(=O)c2ccccc2C1=O | 115%
80 | CCC(C)C1NC(=O)C(CC(C)C)NC(=O)C(C)NC(=O)C(C(C)C)NC(=O)C(CCCCN)NC(=O)C(CC(C)C)NC(=O)C(C(C)C)NC(=O)[C@H](C)NC(=O)C(C(C)CC)NC(=O)C(CCCN=C(N)N)NC(=O)C(CCCCN)NC(=O)C(CCCN=C(N)N)NC(=O)C(CCCCN)NC(=O)C([C@H](C)CC)NC(=O)C(CCCCN)NC1=O (stereo not given in full) | 20.2%
